Assay results: PubChem BioAssay
Active and inactive are the calls of the source.

Experiments:
[1] = A549 cell viability effects, profiling panel, calcein-AM fluorescence, 48 h, basal (AID 1162); details: higher = more signal
[2] = adipocyte viability effects, profiling panel, cell-based, 3T3-L1 adipocytes, calcein-AM fluorescence, 48 h, basal (AID 1163); details: 3T3-L1 adipocytes viability, higher = more signal
[3] = HepG2 cell viability effects, profiling panel, calcein-AM fluorescence, 48 h, basal (AID 1164); details: higher = more signal
[4] = MM1S cell viability effects, profiling panel, calcein-AM fluorescence, 48 h, basal (AID 1165); details: higher = more signal;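 also: viability of MM1S multiple myeloma cells under basal unstimulated conditions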
[5] = basal RPMI8226 viability, no added stimulus, profiling panel, cell-based, calcein-AM fluorescence, 48 h, PK04 Diversity Set (AID 1166); details: RPMI8226 myeloma viability, higher = more signal;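 also: cells grown under basal conditions without added stimulus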
[6] = basal HepG2 mitochondrial membrane potential changes, profiling panel, cell-based, JC-1 fluorescence, 24 h, 100 nL compound (AID 1167); details: higher = more signal
[7] = basal 3T3-L1 adipocyte mitochondrial potential changes, profiling panel, cell-based, JC-1 fluorescence, 3T3-L1 adipocytes, 24 h, 100 nL compound (AID 1168); details: JC-1 mitochondrial fluorescence, higher = more signal, called active from +8 up or from −8 down
[8] = basal RPMI8226 mitochondrial membrane potential changes, profiling panel, cell-based, JC-1 fluorescence, 24 h, 100 nL compound (AID 1169); details: RPMI8226 myeloma, JC-1 mitochondrial potential fluorescence, higher = more signal
[9] = basal MM1S mitochondrial membrane potential changes, profiling panel, cell-based, JC-1 fluorescence, 24 h, 100 nL compound (AID 1170); details: higher = more signal
[10] = A549 lung cancer cell viability effects, profiling panel, resazurin fluorescence, 24 h, PK04 Diversity Set (AID 1171); details: higher = more signal, called active from +8 up or from −8 down
Also: test concentration not given here.

| SMILES | z-score [1] | z-score [2] | z-score [3] | z-score [4] | z-score [5] | z-score [6] | z-score [7] | z-score [8] | z-score [9] | z-score [10] |
| --- | --- | --- | --- | --- | --- | --- | --- | --- | --- | --- |
| CCCNC(=O)[C@@H]1c2ccccc2C(=O)N(Cc2ccc(OC(F)(F)F)cc2)[C@H]1c1ccc(CO)cc1 | 1.17 | 0.385 | 2.08 | 0.157 | 0.485 | 3.22 | 1.22 (inactive) | 0.432 | 0.129 | 0.285 (inactive) |
| CC(C)NC(=O)[C@@]1(C)c2ccccc2C(=O)N(Cc2ccc(OC(F)(F)F)cc2)[C@H]1c1ccc(CO)cc1 | -0.692 | 1.08 | 0.0903 | -0.0831 | -0.676 | 2.05 | -0.682 (inactive) | -0.547 | -1.67 | -0.0752 (inactive) |
| CCCCCCCCCC(O)C1C=CC2C(=O)N(c3ccccc3)C(=O)C2N1Nc1cc(OC)c(OC)c(OC)c1 (stereo not given) | -1.07 | 0.614 | -0.777 | -3.83 | -4.07 | -0.0684 | 0.783 (inactive) | -0.994 | -1.21 | -1.58 (inactive) |
| N#Cc1ccc(NN2C(C(O)c3ccc(Br)cc3)C=CC3C(=O)N(c4ccccc4)C(=O)C32)cc1 (stereo not given) | 0.647 | 0.0175 | 1.11 | -0.615 | 0.201 | -0.574 | 0.507 (inactive) | 0.244 | 0.0172 | -0.421 (inactive) |
| Cc1cc(C)c(C(O)C2C=CC3C(=O)N(c4ccccc4)C(=O)C3N2Nc2ccccc2F)c(C)c1 (stereo not given) | -0.472 | -0.89 | -0.631 | -1.57 | 0.48 | -1.84 | -0.709 (inactive) | -0.15 | 1.01 | 1.61 (inactive) |
| CCCCCCCCCCC(O)C1C=CC2C(=O)N(c3ccccc3)C(=O)C2N1Nc1ccc(C#N)cc1 (stereo not given) | -2.09 | 0.0958 | -4.9 | -3.73 | -4.13 | -3.28 | -0.15 (inactive) | -0.939 | -0.469 | -0.186 (inactive) |
| CCCC=C(CCC)[C@@H](NS(=O)(=O)CC12CCC(CC1=O)C2(C)C)c1ccc(C(=O)OC)cc1 (stereo not given in full) | -0.672 | -0.316 | -0.915 | 0.295 | -1.06 | -2 | 0.273 (inactive) | 0.7 | -1.46 | 0.252 (inactive) |
| CCOC(=O)C[C@H]1[C@H](OC(=O)c2cc3ccccc3oc2=O)[C@@H](NC(=O)CC(C)C)c2cc(OCCCO)ccc2N1C(=O)c1ccc2ccccc2n1 | -0.326 | -0.166 | 0.311 | -0.18 | 0.156 | -0.858 | -0.415 (inactive) | -0.272 | -0.692 | -0.103 (inactive) |
| COc1ccccc1CN1C(=O)c2ccccc2[C@](Cc2ccccc2I)(C(=O)O)[C@@H]1c1ccc(CO)cc1 | 1.14 | -1.03 | 0.235 | -0.616 | -1.7 | -0.199 | -0.205 (inactive) | -0.151 | -0.177 | -0.17 (inactive) |
| CCOC(=O)C1=CC[C@@H](c2ccccc2F)N(S(=O)(=O)c2ccc(C)cc2)[C@H]1c1ccccc1 | -0.982 | -0.815 | -0.244 | -1.47 | -0.413 | 2.25 | -1.35 (inactive) | -0.0368 | -1.24 | 2.12 (inactive) |
| CC(C)[Si](C#CCCCC#N)(O[C@H](c1ccccc1)c1cn(Cc2ccccc2)nn1)C(C)C | 0.059 | -0.454 | -0.213 | 0.444 | -0.34 | 0.604 | 0.0406 (inactive) | 0.993 | -1.31 | -0.235 (inactive) |
| CCCCCN1CC=CC23O[C@@H]4C=CCCOC(=O)C4[C@H]2C(=O)N(CCCCCCO)[C@@H]3C1=O (stereo not given in full) | -0.182 | -0.131 | 0.28 | 0.762 | 0.494 | 0.306 | 0.737 (inactive) | 0.548 | -0.823 | 0.229 (inactive) |
| COc1ccc(C#Cc2ccc3c(c2)[C@]2(C(=O)N3)[C@H](c3ccc(OCCO)cc3)N3[C@H](c4ccccc4)[C@H](c4ccccc4)OC(=O)[C@H]3[C@@H]2C(=O)NC[C@H](O)c2ccccc2)cc1 | 0.357 | -0.177 | 1.08 | 0.373 | -1.46 | -1.04 | 4.7 (inactive) | -0.808 | -1.4 | 0.0652 (inactive) |
| [N-]=[N+]=Nc1ccccc1C[C@@]1(C(=O)N2CCOCC2)N=C(c2ccc(OCCCO)cc2)O[C@@H]1c1ccccc1 | 0.239 | -0.231 | 1.01 | -1.92 | -2.57 | 1.02 | 0.752 (inactive) | -1.23 | -0.324 | -1.07 (inactive) |
| O=C(NCc1ccc(F)cc1)[C@H]1C[C@H]2C(=O)NCC(=O)N2[C@H]1c1ccc(O)cc1 | 0.139 | -0.218 | -0.457 | -1.49 | 0.461 | 0.679 | -0.276 (inactive) | 0.683 | 0.318 | 0.54 (inactive) |
| CC[C@@H]1C=C(C(=O)O)[C@H](c2ccccc2)N1S(=O)(=O)c1ccc(C)cc1 | -0.71 | -1.48 | -1.22 | -0.0502 | -0.674 | -0.93 | -0.703 (inactive) | 0.77 | -0.76 | -0.687 (inactive) |
| COC(=O)c1c(CC[C@@H](CO)NC(=O)N[C@@H](C)Cn2cc(-c3ccccn3)nn2)oc(C(C)=O)c1C(=O)OC | -0.495 | 0.526 | -0.239 | 0.226 | -0.858 | -0.182 | -0.857 (inactive) | -0.181 | -0.0849 | -1.38 (inactive) |

| SMILES | z-score [1] | z-score [2] | z-score [3] | z-score [4] | z-score [5] | z-score [6] | z-score [7] | z-score [8] | z-score [9] | z-score [10] |
| --- | --- | --- | --- | --- | --- | --- | --- | --- | --- | --- |
| CC1=C2[C@@H](CCc3ccccc3)OB(O)C[C@@H]2[C@@H]2C(=O)N(Cc3ccccc3)C(=O)[C@@H]2C1 | -0.261 | -0.351 | -0.932 | -2.9 | -2.4 | -0.999 | -0.301 (inactive) | 0.49 | 0.821 | -0.17 (inactive) |
| COCC(=C=CC[C@H](O)c1ccc(OCCO)cc1)CCO | 1.06 | 0.156 | -0.587 | -1.28 | 0.231 | -0.255 | -0.597 (inactive) | 0.854 | 0.464 | 1.01 (inactive) |
| Cc1ccc(C(C)CC(O)C2C=CC3C(=O)N(c4ccccc4)C(=O)C3N2Nc2ccccc2)o1 (stereo not given) | -0.0446 | 0.001 | 0.179 | -0.559 | -1.69 | -1.64 | -0.279 (inactive) | -0.178 | -1.71 | -0.706 (inactive) |
| C=CC[C@@]1(C(=O)NCCCOC)N=C(c2ccc(OCCCO)cc2)O[C@@H]1c1ccccc1N=[N+]=[N-] | 1.42 | 0.0373 | -0.465 | -1.06 | 0.241 | 1.62 | 0.863 (inactive) | -0.178 | -0.917 | 0.2 (inactive) |
| C#Cc1cc2ccccc2oc1=O | -1.35 | -1.04 | -0.651 | -0.932 | -0.414 | -1.5 | 0.272 (inactive) | 0.923 | -0.99 | -0.629 (inactive) |
| COC(=O)C/C=C/C[C@]1(O)C(=O)N(C)c2ccccc21 | 1.59 | 0.349 | 1.39 | 0.672 | -0.419 | 1.25 | -0.694 (inactive) | -0.838 | 2.2 | 0.946 (inactive) |
| COc1ccc([Si](C)(C)[C@@H]2[C@@H](CCO)O[C@]3(C(=O)N(Cc4ccccc4)c4ccc(N5CCOC5=O)cc43)[C@H]2C)cc1 | -1.39 | 1.67 | -1.26 | -2.34 | -3.44 | -0.309 | 0.168 (inactive) | -0.947 | -0.756 | -1.94 (inactive) |
| CC#CCO[Si](C#Cc1ccccc1)(C(C)C)C(C)C | -0.511 | -0.458 | -0.175 | -0.806 | -1.83 | -1.51 | -0.628 (inactive) | -0.845 | -1.3 | -0.537 (inactive) |
| Cc1ccc(NN2C(C(O)c3c(F)cccc3Cl)C=CC3C(=O)N(C4CCCCC4)C(=O)C32)cc1 (stereo not given) | 0.57 | -0.617 | 0.934 | 0.949 | 0.451 | -0.511 | 0.165 (inactive) | 0.0377 | -1.04 | 0.693 (inactive) |
| Cc1ccc(S[C@]2(C(=O)NCC(F)(F)F)CC(=O)N(Cc3cc(C(F)(F)F)cc(C(F)(F)F)c3)[C@@H]2c2ccc(CO)cc2I)cc1 | -0.369 | -0.37 | -0.548 | -2.27 | -2.64 | -0.812 | -0.792 (inactive) | -0.366 | -0.852 | 1.19 (inactive) |
| COCCOC(=O)N1C(=O)[C@@]2(c3cc(C#CC4=CCCCC4)ccc31)[C@H](C(=O)Nc1nc3ccccc3s1)[C@H]1C(=O)O[C@H](c3ccccc3)[C@H](c3ccccc3)N1[C@@H]2c1ccc(O)cc1 | 0.427 | 0.217 | 0.0981 | -1.79 | -1.62 | -3.16 | -0.762 (inactive) | -0.404 | -0.54 | -0.353 (inactive) |
| Cc1ccc(S[C@]2(C(=O)O)CC(=O)N(C3CCCCC3)[C@@H]2c2ccc(CO)cc2I)cc1 | -0.756 | 0.505 | -0.561 | -2.64 | -2.13 | -1.1 | -0.343 (inactive) | -0.278 | 0.0653 | 0.808 (inactive) |
| O=C1OCCC/C=C\[C@H]2OC34C=CCN(c5ccc6ccccc6c5)C(=O)[C@H]3N(CCO)C(=O)[C@@H]4C12 (stereo not given in full) | 0.451 | 1.91 | -0.569 | 1.3 | -0.205 | -0.00127 | -0.622 (inactive) | -0.0898 | 1.03 | -1.48 (inactive) |
| CCCC=C(CCC)[C@@H](NP(=O)(c1ccccc1)c1ccccc1)c1ccc(-c2ccccc2)cc1 | -1.51 | -0.933 | -1.47 | -1.67 | -2.96 | -4.76 | 0.74 (inactive) | -0.343 | -2.36 | 0.647 (inactive) |
| COCCOC(=O)N1C(=O)[C@@]2(c3cc(C#CCCO)ccc31)[C@H](c1ccc(OCCO)cc1)N1[C@H](c3ccccc3)[C@H](c3ccccc3)OC(=O)[C@H]1[C@@H]2C(=O)Nc1nc2ccccc2s1 | -0.255 | 0.561 | 0.779 | -0.981 | -0.0413 | -3.68 | -1.38 (inactive) | -0.78 | -1.81 | -0.5 (inactive) |
| C=CCN1C(=O)[C@]2(CCC(=O)OC(C)(C)C)N=C(c3ccc(OCCCO)cc3)O[C@@H]2c2ccccc21 | -0.656 | 1.79 | -1.74 | -3.56 | -4.05 | -1.45 | 4.11 (inactive) | -1.05 | -2.81 | -2.21 (inactive) |
| CC(C)C[C@@H]1NC(=O)[C@@H]2C[C@H](C(=O)NCCCCCCN)[C@H](c3cccc(OCCO)c3)N2C1=O | -0.038 | 0.971 | -0.822 | 0.206 | -0.703 | -0.39 | 0.433 (inactive) | -0.84 | 0.519 | -0.862 (inactive) |
